# From PubChem BioAssay
# Active and inactive are the calls of the source.
# Legend:
# Albumin (Bos taurus) = Albumin (Bos taurus) (UniProt P02769); experiment: bovine serum albumin binders on microarray, profiling panel, artefact control for SMM control protein annotation, biochemical, small-molecule microarray, Alexa647 label, 635/667 nm fluorescence (AID 1118); settings: BSA-A647 binding, fluorescence 635 nm, higher = more signal;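 also: score merges 667 nm emission intensity and signal-to-noise per printed compound spot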
# Sequence of Albumin (Bos taurus) (P02769 whole entry, looked up): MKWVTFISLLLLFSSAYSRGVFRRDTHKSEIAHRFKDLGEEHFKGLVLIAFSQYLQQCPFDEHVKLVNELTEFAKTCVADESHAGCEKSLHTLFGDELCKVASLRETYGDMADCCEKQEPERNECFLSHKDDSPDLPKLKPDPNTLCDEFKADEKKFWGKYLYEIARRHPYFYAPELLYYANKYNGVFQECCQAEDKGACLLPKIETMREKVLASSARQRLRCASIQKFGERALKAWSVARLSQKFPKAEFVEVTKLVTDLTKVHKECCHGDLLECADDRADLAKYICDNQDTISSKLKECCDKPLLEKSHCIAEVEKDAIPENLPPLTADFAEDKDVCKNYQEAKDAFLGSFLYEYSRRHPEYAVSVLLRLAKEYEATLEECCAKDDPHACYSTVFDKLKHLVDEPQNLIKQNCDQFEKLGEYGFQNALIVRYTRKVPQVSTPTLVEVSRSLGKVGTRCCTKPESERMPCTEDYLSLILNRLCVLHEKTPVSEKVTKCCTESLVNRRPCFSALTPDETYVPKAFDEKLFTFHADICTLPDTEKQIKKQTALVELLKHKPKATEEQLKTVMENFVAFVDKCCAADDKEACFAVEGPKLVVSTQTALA
# [1] = small-molecule microarray binders of probe aXIP, primary screen, biochemical, NeuroSMM set, 635/667 nm fluorescence (AID 1119); settings: higher = more signal, called active from +8 up or from −8 down;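 also: probe is the protein aXip251-270 applied at 1 µg/mL to compound-printed slides; binding of probe to printed compounds measured as 667 nm fluorescence plus signal to noise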
# [2] = small-molecule binders of probe aNOTCH3, primary screen, biochemical, small-molecule microarray, 635/667 nm fluorescence (AID 1120); settings: higher = more signal;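 also: probe is a biotin-tagged antibody raised against NOTCH3 rather than NOTCH3 protein; score merges spot fluorescence near 667 nm with spot signal to noise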
# [3] = small-molecule binders of probe aNOTCH2, primary screen, biochemical, small-molecule microarray, 635/667 nm fluorescence (AID 1121); settings: higher = more signal;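 also: score merges feature fluorescence read at 667 nm with its signal to noise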
# [4] = target: Carbonic anhydrase 2 (Homo sapiens) (UniProt P00918); experiment: CAII small-molecule binders, profiling panel, biochemical, small-molecule microarray, Alexa647-labelled CAII (AID 1122); settings: CAII-A647 binding fluorescence, higher = more signal
# [5] = COS7 lysate on small-molecule microarray, probe aHis, 635 nm (AID 1123); settings: COS7 cell lysate, fluorescence, higher = more signal;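 also: z-score combines 667nm fluorescence intensity with signal-to-noise per printed compound spot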
# [6] = compound binding in COS7 lysate, probe aLAP1, primary screen, cell lysate, small-molecule microarray (AID 1124); settings: probe aLAP1, fluorescence, higher = more signal;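 also: lysate comes from COS7 cells expressing LAP1 and is applied at 0.3 µg/mL; score merges spot fluorescence near 667 nm with signal-to-noise over triplicate slides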
# Sam68 (KHDRBS1) = experiment: Sam68 small-molecule binders, primary screen, biochemical, small-molecule microarray, 635 nm fluorescence (AID 1125); settings: small-molecule microarray binding, higher = more signal;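 also: score merges 667 nm channel intensity with signal to noise over triplicate slides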
# [7] = test system: Chordin-like protein 2 (CHRDL2); experiment: CHRDL2 small-molecule binders, primary screen, biochemical, small-molecule microarray, 635 nm fluorescence (AID 1126); settings: small-molecule microarray binding, fluorescence 635 nm; higher = more signal;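 also: printed compound slides probed with Chrdl2 protein at 4 µg/mL for 1 h at 4 C; score merges 667 nm emission intensity with signal to noise over three replicate slides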
# [8] = target: Concanavalin-A (Canavalia ensiformis) (UniProt P02866); experiment: ConA small-molecule binders, primary screen, artefact control for SMM control protein annotation, biochemical, small-molecule microarray, Alexa647 label, 635 nm (AID 1127); settings: ConA-A647 binding fluorescence, higher = more signal;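 also: z combines 667 nm emission intensity with signal-to-noise across three replicate slides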
# Sequence of Concanavalin-A (Canavalia ensiformis) (P02866 whole entry, looked up): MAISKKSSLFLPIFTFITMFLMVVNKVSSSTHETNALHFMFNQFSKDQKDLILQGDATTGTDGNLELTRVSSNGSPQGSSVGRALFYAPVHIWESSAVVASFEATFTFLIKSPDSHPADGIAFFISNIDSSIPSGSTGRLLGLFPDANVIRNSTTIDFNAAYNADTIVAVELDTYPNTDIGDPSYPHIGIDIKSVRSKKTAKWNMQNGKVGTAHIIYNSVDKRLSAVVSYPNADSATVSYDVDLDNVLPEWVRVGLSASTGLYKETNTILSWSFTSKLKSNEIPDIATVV
Structure (SMILES),composite z-score (Albumin (Bos taurus)),composite Z-score [1],composite z-score [2],composite z-score [3],composite z-score [4],composite z-score [5],composite z-score [6],composite z-score (Sam68 (KHDRBS1)),composite z-score [7],composite z-score [8]
CCOC(=O)C1=C[C@@H](c2ccccc2)N(S(=O)(=O)c2ccc(C)cc2)[C@H]1c1cccc(Cl)c1,0.895,-0.101 (inactive),0.224,0.152,0.703,-0.102,0.882,1.31,-0.599,1.11
COCCOC(=O)N1C(=O)[C@@]2(c3cc(C#CC4(O)CCCCCC4)ccc31)[C@H](C(N)=O)[C@H]1C(=O)O[C@H](c3ccccc3)[C@H](c3ccccc3)N1[C@@H]2c1ccccc1OCCO,0.199,-0.526 (inactive),-0.6,-0.219,0.541,2,0.591,1.31,0.369,0.845
C=C(C(=O)CC[C@H](OC(=O)c1cccnc1)c1ccc(CO)o1)C(C)C,0.0812,0.674 (inactive),0.0596,-0.0633,0.655,0.403,0.309,0.839,0.302,0.645
CC[C@@H]1[C@H]2C3C(=O)N(CC)C(=O)C3CC(=O)[C@H]2[C@H](c2ccc(C)cc2)N1S(=O)(=O)c1ccc(C)cc1 (stereo not given in full),0.779,-0.337 (inactive),0.0271,-0.0468,0.512,1.21,-0.357,1.33,-0.49,0.914
CCCCC(=C=CC[C@@H](O)c1ccc(OCCO)cc1)C[C@@H](O)COCc1ccccc1,-0.28,-0.114 (inactive),-0.182,-0.145,0.868,0.173,-0.268,0.61,0.0396,-0.382
COc1cc(CO)cc(I)c1O[C@H]1C=C(C(=O)NCCO)C[C@@H](NCc2ccccc2F)[C@@H]1O,0.162,0.235 (inactive),0.0979,-0.179,0.218,0.558,0.303,1.02,0.486,0.746
CO[C@H]1O[C@H](CO)[C@@H](OC(=O)c2ccc(Br)cc2)[C@@H]2OC(=O)[C@@H](Cc3ccc4ccccc4c3)C/C=C/C[C@H](Cc3ccc4ccccc4c3)C(=O)O[C@@H]12,0.934,0.589 (inactive),0.109,0.0043,0.63,1.93,0.547,1.24,-0.517,0.275
[N-]=[N+]=NCc1ccccc1C[C@@]1(C(N)=O)N=C(c2ccc(OCCCO)cc2)O[C@@H]1c1ccccc1CN=[N+]=[N-],0.757,1.22 (inactive),0.105,-0.0386,0.549,1.5,0.383,1.29,-0.464,0.792
Cc1ccc(F)cc1S(=O)(=O)N[C@@H]1CCN(Cc2ccc(OC(C)C)cc2)C1,0.175,-0.491 (inactive),-0.201,-0.154,0.359,-0.453,-0.182,-0.649,0.504,-1.41
CN(C)CCCNC(=O)[C@@H]1c2ccccc2C(=O)N(CC23CC4CC(CC(C4)C2)C3)[C@H]1c1ccc(CO)cc1,0.821,2.01 (inactive),-0.001,-0.0984,0.344,2.62,2.1,1.3,0.452,1.18
COc1ccccc1CN1C(=O)c2ccccc2[C@](Cc2ccccc2I)(C(=O)NC(C)C)[C@@H]1c1ccc(CO)cc1,0.894,0.338 (inactive),0.101,-0.123,0.131,2.39,0.226,1.3,0.286,1.16
COC(=O)Cn1c(C(=O)N2CCCC2)cc2c1C[C@H]1CN(C(=O)c3ccccc3)[C@@](Cc3ccc(F)cc3)(C(=O)OC)[C@@H]21,0.827,-0.14 (inactive),-0.0888,-0.036,0.885,0.965,0.0395,-1.17,-0.451,-0.432
COCC(=C=CC[C@H](O)c1cccc(OCCO)c1)C[C@H](O)c1ccccn1,0.0722,-0.0402 (inactive),-0.004,-0.145,0.778,3.79,0.369,0.52,-0.0575,0.102
CC(C)C(=C=CC[C@H](O)c1ccc(OCCO)cc1)C[C@H](O)c1cc(Cl)cc(Cl)c1O,0.584,0.32 (inactive),0.232,-0.0533,0.542,0.644,0.147,1.26,0.243,1.07
CC=CC(O)C1C=CC2C(=O)N(c3ccccc3)C(=O)C2N1Nc1ccc([N+](=O)[O-])cc1 (stereo not given),0.0015,-0.127 (inactive),-0.0044,-0.123,0.661,0.657,0.865,0.729,0.414,0.217
COCCCNC(=O)[C@@]1(Sc2ccc(C)cc2)CC(=O)N(C2Cc3ccccc3C2)[C@@H]1c1ccc(CO)cc1I,-1.09,-0.298 (inactive),-0.146,-0.102,0.871,-0.152,0.297,-0.52,-0.555,-1.61
C=C(C(=O)CC[C@H](OC(=O)c1cccnc1)c1cccc(OCCO)c1)C(C)C,-0.849,0.587 (inactive),-0.0971,-0.161,0.0143,0.0609,-0.0536,0.481,-0.507,-0.0842

Structure (SMILES),composite z-score (Albumin (Bos taurus)),composite Z-score [1],composite z-score [2],composite z-score [3],composite z-score [4],composite z-score [5],composite z-score [6],composite z-score (Sam68 (KHDRBS1)),composite z-score [7],composite z-score [8]
C=CC1c2cc(O)c(OC)cc2CCN1Cc1sc2ccccc2c1Cl (stereo not given),0.854,-0.967 (inactive),0.177,-0.0772,0.79,1.46,0.381,0.807,0.575,0.859
CC(C)C(CO)N1C(=O)[C@]2(C)C3C(=O)OCCC/C=C\[C@H]3OC23C=CCN(c2ccc(Cl)cc2)C(=O)[C@@H]13 (stereo not given in full),-0.187,-0.132 (inactive),-0.157,-0.164,0.853,3.39,0.32,0.36,-0.883,-0.522
COc1ccc(CCNC(=O)[C@@]2(Sc3ccc(C)cc3)CC(=O)N(Cc3cc(C(F)(F)F)cc(C(F)(F)F)c3)[C@@H]2c2ccc(CO)cc2I)cc1,0.259,1.4 (inactive),-0.193,-0.106,0.684,1.54,0.227,0.677,-0.596,0.759
C=CCN1C(=O)[C@@]2(CCC(=O)OC(C)(C)C)N=C(c3ccc(OCCCO)cc3)O[C@H]2c2ccccc21,0.71,0.0873 (inactive),0.108,0.0484,0.654,1.33,0.0616,0.817,0.145,1.16
Cc1ccc(S[C@]2(C(=O)NCC(F)(F)F)CC(=O)N(Cc3ccccc3)[C@@H]2c2ccc(CO)cc2)cc1,-0.597,0.363 (inactive),-0.115,-0.119,0.699,0.973,-0.0477,0.619,-1.23,-0.643
C[C@]12C(=O)N(CCCCCCO)[C@@H]3C(=O)N(c4ccc(Cl)cc4)CC=CC31O[C@@H]1/C=C\CCCOC(=O)C12 (stereo not given in full),0.377,1.82 (inactive),-0.16,-0.136,0.695,2.08,-0.133,0.488,-1.75,-0.403
COc1cc2c(cc1O)C(C)N(Cc1cc3c(cc1Br)OCO3)CC2 (stereo not given),-0.0769,2.1 (inactive),-0.119,-0.0924,0.887,0.578,0.349,-0.309,-0.55,-0.251
CN(C)CCCNC(=O)[C@@]1(c2ccc([N+](=O)[O-])cc2)CC(=O)N(CC23CC4CC(CC(C4)C2)C3)[C@@H]1c1ccc(CO)cc1,0.0561,-0.137 (inactive),0.683,0.094,0.49,3.43,0.82,1.3,1.07,1.15
CCCN1C(=O)[C@]2(Cc3ccccc3)N=C(c3ccc(OCCCO)cc3)O[C@@H]2c2ccccc21,0.727,-0.659 (inactive),-0.0345,-0.142,0.537,1.86,0.335,1.28,0.777,1.14
C=CC[C@@H](OC(=O)Nc1ccc(OC)cc1)c1ccc(OCCO)cc1,0.384,0.166 (inactive),-0.46,-0.0911,0.709,0.31,-0.347,-0.661,-2,-1.54
C=C(C(=O)CC[C@H](OC(C)=O)c1cccc(OCCO)c1)C(C)C,-0.757,0.562 (inactive),-0.135,-0.148,-0.382,0.409,-0.326,-0.0177,-1.23,-1.21
O=C1NCC(=O)N2[C@@H]1C[C@@H](C(=O)O)[C@H]2c1ccc(O)cc1,-0.575,-0.0127 (inactive),0.0397,-0.14,0.165,2.25,0.0452,1.31,1.48,1.07
CC1CC/C=C\[C@H]2OC34C=CCN(c5ccc6ccccc6c5)C(=O)[C@H]3N(C(CO)C(C)C)C(=O)[C@@H]4C2C(=O)O1 (stereo not given in full),0.912,0.142 (inactive),-0.125,-0.125,0.786,1.07,0.407,0.0645,-0.315,0.0601
CCCCN1CC=CC23O[C@@H]4C=CCOC(=O)[C@@H]4[C@H]2C(=O)N(CCCO)[C@@H]3C1=O (stereo not given in full),0.335,0.064 (inactive),-0.321,-0.179,0.868,0.726,0.95,0.237,-0.565,-0.926
CN1C(=O)C2C(C1=O)C1C=C(c3ccc(CO)cc3)C2C(c2cccs2)N1Cc1cccc(OC(F)(F)F)c1 (stereo not given),0.866,-0.228 (inactive),0.0824,-0.152,0.47,1.98,0.37,1.28,0.0434,1.08
COc1ccc([Si](C)(C)[C@H]2[C@H](CCn3cc([C@H](O)c4ccccc4)nn3)O[C@@]3(C(=O)N(Cc4ccc(N5CCC5=O)cc4)c4ccccc43)[C@@H]2C)cc1,0.0383,-0.128 (inactive),-0.0647,-0.167,0.0133,0.418,0.142,0.654,0.786,0.672
